Screening results deposited in PubChem by National Center for Advancing Translational Sciences (NCATS).
AMA1-RON2 inh = qHTS for Inhibitors of AMA1-RON; Towards Development of Antimalarial Drug Lead: Primary Screen | Plasmodium falciparum AMA1 (3D7) - RON2 peptide interaction | AlphaScreen AMA1-biotinylated RON2 peptide binding | Potency, µM (top dose mostly 58.2 µM), for inactives: at the top dose activity change, negative = inhibition, hits mostly inhibitors | hit rate 0.2% among 360,000; active = well fitted inhibition curve with a large enough effect; inconclusive = small, poorly fitted or top-dose-only effect; inactive = no such curve, though single readings can be large or run the other way;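 note: potency is the fitted concentration of half-maximal effect; 0% = vehicle wells and -100% = peptide control; nearly all actives have a fitted effect of over 45% in size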
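AMA1 (3D7) with his tag at 25 nM final met compounds first, then biotinylated RON2 peptide at 25 nM; detection used donor plus acceptor beads, 10 µg/mL apiece, read by AlphaScreen after 30 min at room temperature.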
Shiga toxin inh = A qHTS for Small Molecule Inhibitors of Shiga Toxin; AID 2315, 2010; Vero cells, Shiga toxin protein synthesis inhibition reporter; hit rate 9.2% among 290,000; inhibition, % at 38.7 µM; in the data active = inhibition mostly above about 28%, no sharp cut-off; inactive = mostly below about 43%; note: 0% is about no effect
Lassa entry inh = qHTS for Inhibitors of binding or entry into cells for Lassa Virus; AID 540256, 2011; Potency, µM (top dose mostly 37.9 µM), inactives show at the highest dose activity change, negative = inhibition, most hits filed as inhibitors; Lassa virus pseudotype entry inhibition, cell reporter; hit rate 1.2% among 300,000; calls by dose curve; tested in HEK293 cells; note: potency is the fitted concentration of half-maximal effect; % is set by controls: 0 for no effect and ±100 for the full control effect; nearly all actives have a fitted effect of over 50% in size
Cycloheximide cs = Cycloheximide Counterscreen for Small Molecule Inhibitors of Shiga Toxin | hit rate 12% among 300,000 | max response, % | cell reporter, cycloheximide protein synthesis inhibition counterscreen; in the data active = max response mostly above about 13%, no sharp cut-off; inactive = mostly below about 14%; note: read at 38.3 µM for the half of the compounds with a filed dose; 0% is about no effect
MARV entry inh = qHTS for inhibitors of binding or entry into cells for Marburg Virus; Marburg virus pseudotyped entry inhibition, cell reporter; Potency, µM (doses to about 37.8 µM), for inactives: top-dose activity change, negative = inhibition, usual class: inhibitors; hit rate 1.8% among 300,000; AID 540276, 2011; calls by dose curve; tested in HEK293 cells; note: potency is the fitted concentration of half-maximal effect; % is set by controls: 0 for no effect and ±100 for the full control effect
Starred values were filed as active, the others as inactive; u = inconclusive; x = no result given; ! = a repeat was not active; [ ] = another dose, or the depositor's remark. The entries come from a sample that favours hits as a whole.

SMILES | AMA1-RON2 inh | Shiga toxin inh | Lassa entry inh | Cycloheximide cs | MARV entry inh
CCCCn1cnc2cc(NCc3ccc(OCC)cc3)ccc21 | x | x | u | x | -19%[46.1 µM]
Cc1cccc(OCCSc2nc3ccccc3n2CC(=O)N2CCOCC2)c1C | x | x | -5%[46.1 µM] | x | 3%[46.1 µM]
CC1CN(C2CCN(C(=O)c3ccccc3)CC2)CC(C)O1 (stereo not drawn) | -6% | -34 | 8% | -7 | 0%
CC(=O)Nc1cccc(C(=O)N/N=C/c2ccccc2F)c1 | 101% | 28* | 0% | 46* | u
COc1ccc(CCNC(=O)c2cc3sccc3n2Cc2ccc(Cl)cc2)cc1OC | x | x | -26%[46.1 µM] | x | u
Cc1cc(=O)[nH]c(N/N=C/c2ccc(Br)s2)n1 | 58%[11.6 µM] | 29 | -1% | 27* | u
COc1cc(C)nc(NCc2ccccc2)n1 | -10% | 8 | 9% | 9 | 6%
COc1cccc(-c2cc(C(=O)NCC3CCCO3)c3cc(C)cc(C)c3n2)c1 (stereo not drawn) | 19% | 15 | u | 12* | -15%
O=C(Nc1ccc2c(c1)OCCO2)c1cccc(S(=O)(=O)N2CCOCC2)c1 | u | 68* | 25% | 28 | 32%
COc1ccc(Nc2ncnc3sccc23)cc1 | -14% | 72* | 16% | 31* | u
CCC(Sc1nc2ccccc2c2nc(-c3ccccc3)nn12)C(=O)Nc1cccc(OC)c1 (stereo not drawn) | x | x | 1%[46.1 µM] | x | x
CCOC(=O)CNC(=O)CSc1ccc(-c2nc3ccccc3[nH]2)cn1 | -8% | 5 | 6%[46.1 µM] | 3 | 15%[46.1 µM]
N#Cc1cccnc1Nc1ccc(Cl)cc1 | 13% | 8 | 1% | 10 | 26%[46.1 µM]
COc1cc(OC)cc(C(=O)NCC(C)NC(=O)c2cc(OC)cc(OC)c2)c1 (stereo not drawn) | -15% | x | -11% | x | 4%[46.1 µM]
COC(=O)N1CCCCC1c1cc(C(=O)Nc2ccc3c(c2)OCO3)no1 (stereo not drawn) | -3% | x | x | x | x
CCCCNS(=O)(=O)c1ccc(NC(=O)c2c(-c3ccccc3Cl)noc2C)cc1 | 10% | -19 | -19%[14.3 µM] | -6 | u
COc1ccc(C(=O)Nc2ccccc2C(=O)Nc2ccncc2)cc1 | -6% | 58 | -20% | 25* | u
CC(=O)Nc1ccc(NC(=O)Cc2ccc(F)cc2)cc1 | x | -2 | x | 4 | x
Cc1ccc(NC(=O)c2ccc(CN3CC(=O)N4CCCCC4C3=O)cc2)cc1C (stereo not drawn) | x | x | 2%[46.1 µM] | x | x
CCCCc1nc2cc(C(=O)N3CCNC(=O)C3)ccc2o1 | -6% | 1 | x | 14* | x
Nc1cc(C(F)(F)F)cc2c1SCC(=O)N2 | 8% | 14 | 3% | -2 | 29%
COC(=O)c1ccc2c(=O)[nH]c(CN3c4ccccc4CC3C)nc2c1 (stereo not drawn) | 41% | -7 | u | -2 | 1%
O=C(NCc1cccnc1)c1cc(-c2cccs2)on1 | -4% | 37* | x | 60* | -2%
CSc1ncc(C(=O)NCc2ccc(C)cc2)c(-c2ccccc2)n1 | x | x | 0%[46.1 µM] | x | x
COc1ccc(C(=O)NCCCc2ccccc2)cc1OC | 8% | x | u | 14* | 10%[46.1 µM]
SMILES | AMA1-RON2 inh | Shiga toxin inh | Lassa entry inh | Cycloheximide cs | MARV entry inh
COc1cc(O)c(C(CC(=O)N2CCCCC2)c2cc(OC)c(OC)c(OC)c2)c(OC)c1 (stereo not drawn) | 58% | 81*! | x | 47*! | x
CC(C)(C)C(=O)OC/C(N)=N/OC(=O)c1ccccc1 | 0% | 31 | -10%[46.1 µM] | 40* | u
O=C(CCCOc1ccccc1)Nc1ccccc1C(F)(F)F | 0% | -7 | 10% | 15 | u
Oc1ccc(/C=N/Nc2ccc3ccccc3c2)c(O)c1 | 35% | 44* | u | 31* | 26%
O=c1c2sc(-c3ccccc3)cc2nc2n1CCCCC2 | -5% | 56* | -17% | 53* | u
CCOC(=O)c1c(C)[nH]c(C(=O)OCCOc2ccc(Cl)cc2)c1C | -3% | -7 | -12% | 0 | 9%
Cc1nnc(SCc2ccccc2)n(N)c1=O | 23% | -8 | 9% | 4 | u
COc1ccc(C(=O)CC(=O)C(=O)Nc2ccccc2OC)cc1 | 64% | 27 | x | 7 | x
COc1ccc(OC)c(CNS(=O)(=O)c2cc(-c3onc(C)c3C)ccc2C)c1 | x | x | -12%[46.1 µM] | x | x
CC(C)(O)[C@@H]1CC(=O)[C@]2(C)[C@H](CC[C@@]3(C)[C@H](c4ccoc4)OC(=O)[C@H]4O[C@]432)[C@@]1(C)/C=C\C(=O)O | -1% | x | x | x | x
CCOC(=O)C(C)Sc1nc(-c2cccs2)ccc1C#N (stereo not drawn) | 52% | 104 | -27% | 25* | -1%
